About 8,800 targets were measured; listed, in parts, are those with a hit and a random draw of the rest. About 0.5% of all pairs of compound and target were hits.
compound: C[C@H](Nc1ncnc2nc[nH]c12)c1cc2cccc(Cl)c2c(=O)n1-c1ccccc1 [duvelisib]; assay: log2 fold change, soluble protein after heating vs DMSO (PISA); higher = thermal stabilisation; K562 lysate, 10 uM; active = over 0.2 and 3.5 SD of the protein, either way, in both replicates (recomputed)
Method in brief: (§1)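 The values are log-two fold changes in thermal stability compared with solvent controls and come from duplicates. They were obtained by TMTpro 16plex LC-MS/MS, with channel sums equalised, on the supernatant after 21,000xg for 90 min. That supernatant came from crude K562 extract at 1 mg/mL protein treated with 10 μM compound for 30 min, heated for 3 min across 48°C-58°C, pooled and brought to 0.5% NP-40 at 4°C.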

Chain of UniProt Q9NP59 (Q9NP59 whole entry, looked up): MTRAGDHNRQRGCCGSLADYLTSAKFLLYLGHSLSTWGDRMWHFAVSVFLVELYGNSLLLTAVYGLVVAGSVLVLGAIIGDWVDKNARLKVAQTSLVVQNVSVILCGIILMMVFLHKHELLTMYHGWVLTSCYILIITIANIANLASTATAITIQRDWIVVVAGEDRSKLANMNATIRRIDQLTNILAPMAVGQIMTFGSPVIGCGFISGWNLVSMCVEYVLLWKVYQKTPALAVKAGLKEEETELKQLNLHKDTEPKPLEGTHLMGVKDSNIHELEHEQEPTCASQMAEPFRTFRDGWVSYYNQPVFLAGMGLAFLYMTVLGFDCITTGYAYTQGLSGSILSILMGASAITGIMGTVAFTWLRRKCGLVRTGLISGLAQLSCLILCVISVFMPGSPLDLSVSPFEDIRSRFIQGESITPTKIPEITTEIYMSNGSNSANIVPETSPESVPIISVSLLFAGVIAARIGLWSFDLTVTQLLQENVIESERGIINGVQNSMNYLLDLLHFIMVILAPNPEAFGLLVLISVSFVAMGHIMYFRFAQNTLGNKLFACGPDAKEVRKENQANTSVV
Chain of UniProt Q13309 (Q13309 whole entry, looked up): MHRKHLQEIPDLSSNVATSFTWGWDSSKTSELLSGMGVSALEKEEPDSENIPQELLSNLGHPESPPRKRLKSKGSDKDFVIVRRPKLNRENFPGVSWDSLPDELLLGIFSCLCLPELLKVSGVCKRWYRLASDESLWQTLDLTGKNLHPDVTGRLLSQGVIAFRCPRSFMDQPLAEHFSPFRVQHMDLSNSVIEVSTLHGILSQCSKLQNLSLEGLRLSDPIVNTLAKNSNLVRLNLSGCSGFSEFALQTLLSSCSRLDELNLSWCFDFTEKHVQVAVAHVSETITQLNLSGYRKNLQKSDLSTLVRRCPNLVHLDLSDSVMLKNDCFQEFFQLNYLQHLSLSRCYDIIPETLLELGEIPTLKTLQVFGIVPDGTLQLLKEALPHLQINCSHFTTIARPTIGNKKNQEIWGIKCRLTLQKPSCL
Chain of UniProt Q9UHW9 (Q9UHW9 whole entry, looked up): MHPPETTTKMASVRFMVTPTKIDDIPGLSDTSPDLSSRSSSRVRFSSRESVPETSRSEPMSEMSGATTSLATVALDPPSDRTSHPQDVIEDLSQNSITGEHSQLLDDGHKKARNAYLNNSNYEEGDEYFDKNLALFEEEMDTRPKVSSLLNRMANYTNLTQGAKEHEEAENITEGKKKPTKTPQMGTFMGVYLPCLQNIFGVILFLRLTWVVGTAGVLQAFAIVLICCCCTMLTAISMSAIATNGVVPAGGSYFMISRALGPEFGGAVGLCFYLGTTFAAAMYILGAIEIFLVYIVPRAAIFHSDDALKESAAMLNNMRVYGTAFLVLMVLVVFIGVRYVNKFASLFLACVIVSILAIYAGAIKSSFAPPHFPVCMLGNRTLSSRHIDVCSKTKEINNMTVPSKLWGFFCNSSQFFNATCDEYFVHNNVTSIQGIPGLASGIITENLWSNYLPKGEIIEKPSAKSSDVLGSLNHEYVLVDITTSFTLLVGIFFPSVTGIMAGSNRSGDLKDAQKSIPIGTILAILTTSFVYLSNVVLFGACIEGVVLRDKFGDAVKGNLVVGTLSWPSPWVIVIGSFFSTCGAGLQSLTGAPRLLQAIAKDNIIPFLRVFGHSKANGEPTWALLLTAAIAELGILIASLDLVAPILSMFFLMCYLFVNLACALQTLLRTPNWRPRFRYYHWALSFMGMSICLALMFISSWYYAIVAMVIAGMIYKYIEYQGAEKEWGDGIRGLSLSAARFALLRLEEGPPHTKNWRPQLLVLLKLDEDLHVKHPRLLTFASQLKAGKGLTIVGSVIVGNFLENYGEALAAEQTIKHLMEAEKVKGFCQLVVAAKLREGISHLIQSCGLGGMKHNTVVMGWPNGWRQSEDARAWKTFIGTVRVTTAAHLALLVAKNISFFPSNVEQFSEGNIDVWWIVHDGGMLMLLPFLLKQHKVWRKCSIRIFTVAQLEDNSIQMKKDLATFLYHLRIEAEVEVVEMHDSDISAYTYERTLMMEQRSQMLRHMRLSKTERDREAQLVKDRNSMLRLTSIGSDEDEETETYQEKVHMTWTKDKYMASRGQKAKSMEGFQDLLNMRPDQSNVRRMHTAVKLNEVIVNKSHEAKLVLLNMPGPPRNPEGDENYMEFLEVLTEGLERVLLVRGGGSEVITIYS
Chain of UniProt Q13487 (Q13487 whole entry, looked up): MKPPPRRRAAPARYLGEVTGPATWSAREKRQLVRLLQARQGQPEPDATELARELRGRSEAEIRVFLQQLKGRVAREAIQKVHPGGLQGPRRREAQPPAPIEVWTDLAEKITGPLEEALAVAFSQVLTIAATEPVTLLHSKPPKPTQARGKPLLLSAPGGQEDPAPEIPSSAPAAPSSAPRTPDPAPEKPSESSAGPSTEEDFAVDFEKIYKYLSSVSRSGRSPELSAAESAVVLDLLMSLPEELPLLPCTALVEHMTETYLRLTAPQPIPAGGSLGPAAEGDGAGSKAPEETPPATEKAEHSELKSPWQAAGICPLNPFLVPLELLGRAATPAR
Chain of UniProt Q9Y2D2 (Q9Y2D2 whole entry, looked up): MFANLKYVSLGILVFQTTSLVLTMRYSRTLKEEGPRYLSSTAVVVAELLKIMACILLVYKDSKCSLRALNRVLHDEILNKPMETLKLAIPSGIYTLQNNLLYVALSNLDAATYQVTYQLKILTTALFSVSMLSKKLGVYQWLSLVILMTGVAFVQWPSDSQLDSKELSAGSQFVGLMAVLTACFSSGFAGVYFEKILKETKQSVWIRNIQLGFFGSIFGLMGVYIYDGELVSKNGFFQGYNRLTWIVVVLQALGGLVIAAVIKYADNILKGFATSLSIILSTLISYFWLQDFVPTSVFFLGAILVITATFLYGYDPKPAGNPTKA
Chain of UniProt O75182 (O75182 whole entry, looked up): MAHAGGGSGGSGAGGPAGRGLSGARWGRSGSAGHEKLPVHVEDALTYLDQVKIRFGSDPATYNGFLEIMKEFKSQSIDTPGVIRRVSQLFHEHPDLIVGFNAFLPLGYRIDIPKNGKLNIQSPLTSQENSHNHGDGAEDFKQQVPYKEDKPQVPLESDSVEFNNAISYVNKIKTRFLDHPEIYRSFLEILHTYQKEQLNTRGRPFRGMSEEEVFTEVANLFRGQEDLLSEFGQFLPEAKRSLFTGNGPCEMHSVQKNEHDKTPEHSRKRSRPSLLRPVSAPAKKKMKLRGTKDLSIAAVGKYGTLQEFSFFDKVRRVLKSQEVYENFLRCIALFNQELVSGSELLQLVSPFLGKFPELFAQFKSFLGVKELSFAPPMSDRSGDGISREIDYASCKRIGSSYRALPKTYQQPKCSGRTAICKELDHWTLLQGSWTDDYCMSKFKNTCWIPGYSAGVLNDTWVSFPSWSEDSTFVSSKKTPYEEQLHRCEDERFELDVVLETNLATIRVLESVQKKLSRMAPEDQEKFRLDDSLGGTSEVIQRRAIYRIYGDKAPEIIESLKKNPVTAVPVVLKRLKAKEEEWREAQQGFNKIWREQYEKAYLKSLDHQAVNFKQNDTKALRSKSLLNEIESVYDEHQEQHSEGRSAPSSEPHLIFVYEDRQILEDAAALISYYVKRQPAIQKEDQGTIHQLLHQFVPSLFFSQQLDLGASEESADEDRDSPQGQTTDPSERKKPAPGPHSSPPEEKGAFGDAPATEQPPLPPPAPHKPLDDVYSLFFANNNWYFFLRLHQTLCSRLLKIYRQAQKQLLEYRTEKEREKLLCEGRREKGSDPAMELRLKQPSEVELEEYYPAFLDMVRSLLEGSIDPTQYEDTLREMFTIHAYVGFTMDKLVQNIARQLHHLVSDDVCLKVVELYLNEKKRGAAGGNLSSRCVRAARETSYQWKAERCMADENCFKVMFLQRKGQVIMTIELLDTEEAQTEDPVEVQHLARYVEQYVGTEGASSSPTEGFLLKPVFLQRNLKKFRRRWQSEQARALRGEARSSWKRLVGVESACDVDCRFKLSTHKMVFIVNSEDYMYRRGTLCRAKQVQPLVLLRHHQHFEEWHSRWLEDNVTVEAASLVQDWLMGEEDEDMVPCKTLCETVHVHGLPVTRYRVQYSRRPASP
Chain of UniProt Q9Y2H1 (Q9Y2H1 whole entry, looked up): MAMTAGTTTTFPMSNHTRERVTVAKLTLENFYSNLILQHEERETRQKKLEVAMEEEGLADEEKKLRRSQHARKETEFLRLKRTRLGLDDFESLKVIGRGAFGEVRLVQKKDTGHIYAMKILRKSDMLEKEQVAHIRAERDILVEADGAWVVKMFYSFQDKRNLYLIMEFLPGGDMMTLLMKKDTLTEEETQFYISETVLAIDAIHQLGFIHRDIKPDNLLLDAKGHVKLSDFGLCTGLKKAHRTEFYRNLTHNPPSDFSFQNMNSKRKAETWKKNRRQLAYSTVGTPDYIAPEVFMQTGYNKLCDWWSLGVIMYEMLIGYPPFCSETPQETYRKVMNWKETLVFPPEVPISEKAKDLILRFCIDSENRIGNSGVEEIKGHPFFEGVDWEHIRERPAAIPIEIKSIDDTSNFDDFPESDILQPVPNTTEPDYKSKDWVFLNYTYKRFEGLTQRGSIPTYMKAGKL
Chain of UniProt O60906 (O60906 whole entry, looked up): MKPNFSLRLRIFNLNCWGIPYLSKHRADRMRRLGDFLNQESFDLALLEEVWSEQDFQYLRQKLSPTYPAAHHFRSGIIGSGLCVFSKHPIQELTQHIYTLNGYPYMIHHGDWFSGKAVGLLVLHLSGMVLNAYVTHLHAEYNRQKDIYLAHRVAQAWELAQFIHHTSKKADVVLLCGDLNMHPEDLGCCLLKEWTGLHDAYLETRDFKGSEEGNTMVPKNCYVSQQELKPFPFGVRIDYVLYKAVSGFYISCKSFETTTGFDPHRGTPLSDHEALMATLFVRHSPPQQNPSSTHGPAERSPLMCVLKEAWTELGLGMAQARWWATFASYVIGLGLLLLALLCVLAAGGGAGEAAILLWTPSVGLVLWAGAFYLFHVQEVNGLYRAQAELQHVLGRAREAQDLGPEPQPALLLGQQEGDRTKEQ

Target	log2 fold change
SNRPD2 (UniProt K7EJB5)	0.014 (inactive)
SNAPC2 (UniProt Q13487)	-0.129 (inactive)
STAR (UniProt P49675)	0.017 (inactive)
SLC12A6 isoform 2 (UniProt Q9UHW9)	-0.023 (inactive)
SMARCA4 isoform 4 (UniProt P51532)	-0.068 (inactive)
SYK (UniProt P43405)	0.004 (inactive)
SRC isoform 2 (UniProt P12931)	0.001 (inactive)
SKP2 (UniProt Q13309)	-0.024 (inactive)
SLU7 (UniProt O95391)	0.06 (inactive)
SZT2 (UniProt Q5T011)	-0.081 (inactive)
SLC40A1 (UniProt Q9NP59)	0.099 (inactive)
STK26 isoform 3 (UniProt Q9P289)	0.008 (inactive)
SLC25A36 (UniProt Q96CQ1)	-0.122 (inactive)
STK38L (UniProt Q9Y2H1)	-0.007 (inactive)
SMPD2 (UniProt O60906)	0.107 (inactive)
SHB (UniProt Q15464)	-0.034 (inactive)
STK17B (UniProt O94768)	0 (inactive)
TAF11 (UniProt Q15544)	-0.06 (inactive)

compound: Cc1cc(Nc2cc(CN3CCOCC3)c3nc(C)c(Cc4ccc(Cl)cc4F)n3n2)n[nH]1 [gandotinib]; assay: as above
Method in brief: as §1

Target	log2 fold change
STK17A (UniProt Q9UEE5)	-0.001 (inactive)
SNAPC2 (UniProt Q13487)	0.01 (inactive)
STAR (UniProt P49675)	0.156 (inactive)
SMARCA4 isoform 4 (UniProt P51532)	-0.007 (inactive)
SLC41A1 (UniProt Q8IVJ1)	0.136 (inactive)
SSX5 isoform 2 (UniProt O60225)	0.092 (inactive)
STAU1 isoform 3 (UniProt O95793)	0.112 (inactive)
SYK (UniProt P43405)	0.272 (inactive)
SRC isoform 2 (UniProt P12931)	0.061 (inactive)
SIN3B (UniProt O75182)	0.116 (inactive)
SKP2 (UniProt Q13309)	-0.075 (inactive)
SLU7 (UniProt O95391)	0.255 (inactive)
SZT2 (UniProt Q5T011)	-0.17 (inactive)
SLC40A1 (UniProt Q9NP59)	0.054 (inactive)
SHC1 (UniProt P29353)	-0.033 (inactive)
SLC25A36 (UniProt Q96CQ1)	0.024 (inactive)
SMPD2 (UniProt O60906)	-0.051 (inactive)
SLC35A3 isoform 2 (UniProt Q9Y2D2)	0.215 (inactive)
SNAP23 isoform 2 (UniProt O00161)	-0.054 (inactive)
SHB (UniProt Q15464)	0.186 (inactive)
SLCO4A1 (UniProt Q96BD0)	0.062 (inactive)
TAF11 (UniProt Q15544)	0.026 (inactive)

compound: Cc1cc(Nc2cc(N3CCN(C)CC3)nc(Sc3ccc(NC(=O)C4CC4)cc3)n2)n[nH]1 [tozasertib]; assay: as above
Method in brief: as §1

Target	log2 fold change
TARDBP (UniProt K7EN94)	0.257 (inactive)
SNRPD2 (UniProt K7EJB5)	0.051 (inactive)
STAR (UniProt P49675)	0.063 (inactive)
SLC12A6 isoform 2 (UniProt Q9UHW9)	0.068 (inactive)
SMARCA4 isoform 4 (UniProt P51532)	0.136 (inactive)
SLC41A1 (UniProt Q8IVJ1)	-0.016 (inactive)
SSX5 isoform 2 (UniProt O60225)	0.085 (inactive)
SYK (UniProt P43405)	0.002 (inactive)
SRC isoform 2 (UniProt P12931)	0.098 (inactive)
SIN3B (UniProt O75182)	-0.095 (inactive)
SKP2 (UniProt Q13309)	-0.096 (inactive)
SLU7 (UniProt O95391)	0.028 (inactive)
SZT2 (UniProt Q5T011)	-0.097 (inactive)
SLC40A1 (UniProt Q9NP59)	-0.035 (inactive)
STK26 isoform 3 (UniProt Q9P289)	-0.001 (inactive)
SLC25A36 (UniProt Q96CQ1)	-0.09 (inactive)
STK38L (UniProt Q9Y2H1)	-0.009 (inactive)
SMPD2 (UniProt O60906)	-0.031 (inactive)
SLC35A3 isoform 2 (UniProt Q9Y2D2)	0.032 (inactive)
SNAP23 isoform 2 (UniProt O00161)	-0.185 (inactive)
TAF11 (UniProt Q15544)	0.102 (inactive)

compound: Cc1ccc(-n2nc(C(C)(C)C)cc2NC(=O)Nc2ccc(OCCN3CCOCC3)c3ccccc23)cc1 [doramapimod]; assay: as above
Method in brief: as §1

Target	log2 fold change
SNRPD2 (UniProt K7EJB5)	0.105 (inactive)
SNAPC2 (UniProt Q13487)	0.03 (inactive)
STAR (UniProt P49675)	0.019 (inactive)
SLC12A6 isoform 2 (UniProt Q9UHW9)	0.054 (inactive)
SMARCA4 isoform 4 (UniProt P51532)	-0.048 (inactive)
SLC41A1 (UniProt Q8IVJ1)	0.01 (inactive)
STAU1 isoform 3 (UniProt O95793)	0.269 (inactive)
SYK (UniProt P43405)	0.021 (inactive)
SIN3B (UniProt O75182)	0.584 (inactive)
SKP2 (UniProt Q13309)	-0.024 (inactive)
SLU7 (UniProt O95391)	-0.099 (inactive)
SLC40A1 (UniProt Q9NP59)	-0.056 (inactive)
STK26 isoform 3 (UniProt Q9P289)	-0.416 (inactive)
SLC25A36 (UniProt Q96CQ1)	-0.011 (inactive)
STK38L (UniProt Q9Y2H1)	-0.025 (inactive)
SPAG1 (UniProt Q07617)	-0.025 (inactive)
SLC35A3 isoform 2 (UniProt Q9Y2D2)	0.095 (inactive)
SHB (UniProt Q15464)	0.028 (inactive)
STK17B (UniProt O94768)	-0.117 (inactive)
TAF11 (UniProt Q15544)	0.023 (inactive)

Reference: the supplement of paper PMC10849652
